Only some compounds are listed: those with a hit (about 7.4% of all), similar ones and a draw of the others.
NPR1 antag: Natriuretic polypeptide receptor (hNpr1) antagonism - Primary qHTS; HEK293 hNpr1 GloSensor cGMP, ANP-stimulated luminescence; Atrial natriuretic peptide receptor 1 (Homo sapiens), P16066; hit rate 1.6% among 76,000; Potency, µM (series often up to 46.3 µM), actives largely listed as inhibitors; AID 1347048, 2019; calls by dose curve; note: nearly all actives have a fitted effect of over 60% in size
Target sequence (P16066 whole entry, looked up): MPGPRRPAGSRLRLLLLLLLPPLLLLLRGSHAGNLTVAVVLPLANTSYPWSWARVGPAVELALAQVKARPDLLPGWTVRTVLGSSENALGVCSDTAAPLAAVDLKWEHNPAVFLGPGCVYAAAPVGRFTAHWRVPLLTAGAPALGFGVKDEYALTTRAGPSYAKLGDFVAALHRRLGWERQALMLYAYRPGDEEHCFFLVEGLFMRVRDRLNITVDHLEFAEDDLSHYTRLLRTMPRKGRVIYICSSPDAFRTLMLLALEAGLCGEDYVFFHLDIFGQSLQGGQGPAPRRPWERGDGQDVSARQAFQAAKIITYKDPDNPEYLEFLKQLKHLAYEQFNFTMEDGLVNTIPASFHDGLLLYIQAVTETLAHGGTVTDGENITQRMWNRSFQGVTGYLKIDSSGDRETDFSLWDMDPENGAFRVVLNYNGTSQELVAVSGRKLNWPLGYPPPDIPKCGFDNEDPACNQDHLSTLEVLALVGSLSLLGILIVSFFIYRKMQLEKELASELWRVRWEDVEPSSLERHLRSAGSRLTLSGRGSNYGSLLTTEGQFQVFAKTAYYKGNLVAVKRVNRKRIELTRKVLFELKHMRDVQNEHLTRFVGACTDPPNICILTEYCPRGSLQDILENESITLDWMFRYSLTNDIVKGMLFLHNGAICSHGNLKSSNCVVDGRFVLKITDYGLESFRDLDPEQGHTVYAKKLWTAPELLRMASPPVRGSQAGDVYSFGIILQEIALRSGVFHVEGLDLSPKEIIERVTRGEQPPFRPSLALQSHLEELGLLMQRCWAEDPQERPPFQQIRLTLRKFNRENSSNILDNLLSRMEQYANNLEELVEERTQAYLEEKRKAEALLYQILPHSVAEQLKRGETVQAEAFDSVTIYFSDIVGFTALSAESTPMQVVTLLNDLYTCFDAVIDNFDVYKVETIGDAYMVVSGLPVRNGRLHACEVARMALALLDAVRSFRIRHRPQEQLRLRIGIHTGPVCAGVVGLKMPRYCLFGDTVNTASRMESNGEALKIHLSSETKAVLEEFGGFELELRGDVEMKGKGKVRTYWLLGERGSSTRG
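HEK293 cells stably expressing human Npr1 and cGMP GloSensor pGS-40F, loaded 2 h with 2% GloSensor reagent, given compound 30 min at room temperature. Luminescence read before and 20 min after 0.1 nM hNppA.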
FLuc inh: Firefly luciferase inhibition profiling of diverse chemical library using quantitative high-throughput screening. Luciferin 4-monooxygenase (Photinus pyralis), P08659. purified P. pyralis luciferase, luminescence, biochemical. Potency, µM (doses to about 115 µM), most hits filed as inhibitors. hit rate 2.5% among 76,000. AID 1347043, 2019; note: nearly all actives have a fitted effect of over 65% in size
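FLuc 10nM, D-luciferin 10uM, ATP 10uM, Mg acetate 10mM, Tris acetate pH 7.5, Tween/BSA; cpd qHTS; enzyme added last; CCD luminescence.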
SNCA expr inh: Primary qHTS assay for inhibitors of alpha-synuclein gene (SNCA) expression; hit rate 0.17% among 140,000; AID 1671194, 2021; HEK-293 SNCA-luciferase knock-in, luminescence, 24 h; Potency, µM (doses to about 57.2 µM), usual class: inhibitors; note: nearly all actives have a fitted effect of over 45% in size
HEK293 tox: Cytotoxic Profiling in HEK 293 Cell Line of Diverse Libraries Using Quantitative High-Throughput Screening; hit rate 6.6% among 94,000; AID 1345083, 2018; Potency, µM (highest dose often 115 µM), most hits filed as inhibitors; HEK 293 viability, ATP luminescence (CellTiter-Glo), 48-72 h; note: nearly all actives have a fitted effect of over 60% in size
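ATP-coupled CellTiter-Glo luminescence served as viability read-out, recorded 10 min after reagent addition at room temperature. HEK 293 cells, 250 cells/well, had been incubated with pintool-transferred compound for 48 or 72 hr at 37 degree Celsius.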
3T3 cytotox: Cytotoxic Profiling in NIH 3T3 Cell Line of Diverse Libraries Using Quantitative High-Throughput Screening. hit rate 4.3% among 94,000. AID 1345082, 2018. Potency, µM (top dose mostly 96.7 µM), actives largely listed as inhibitors. NIH 3T3 viability, CellTiter-Glo ATP luminescence, 48-72 h; note: nearly all actives have a fitted effect of over 55% in size
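First NIH 3T3 cells are plated at 400 cells/well; next compound is pinned in; then plates incubate 48 or 72 hr at 37 °C; finally CellTiter-Glo is added and luminescence read after 10 min.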
HEK293 viab: GF-AFC viability counterscreen for inhibitors of alpha-synuclein gene (SNCA) expression; HEK-293-SNCA-luc viability, GF-AFC fluorescence, 24 h; Potency, µM (highest dose often 57.1 µM), actives largely listed as cytotoxic; hit rate 0.12% among 150,000; note: nearly all actives have a fitted effect of over 30% in size
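HEK-293-SNCA-luc cells (1500/well) plated 24 h, then exposed 24 h to a dilution series; GF-AFC added 30 min at 37C, fluorescence 405/540 nm; normalised to medium-only and DMSO wells, Hill fit.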
A number is an active result; [ ] = remark or other dose. Unless noted, calls come from the whole dose curve; as a rule, active = well fitted curve in the direction sought with a large enough effect; inconclusive = small, poorly fitted or top-dose-only effect, or another doubt; inactive = no such curve, though single readings can be large; an effect the other way counts as inactive or inconclusive.

For COc1ccc(CO[C@H]2COCCN(c3nc4ccccc4o3)C2)cc1 the results were NPR1 antag inactive, FLuc inh inactive, SNCA expr inh inactive, HEK293 tox inconclusive, 3T3 cytotox inactive and HEK293 viab inactive.
Screening COc1ccc(-n2c(=O)c(C(=O)N3CCOCC3)nc3cccnc32)cc1 returned SNCA expr inh inactive, HEK293 tox inactive, 3T3 cytotox inactive and HEK293 viab inactive.
Screening Cc1noc(C)c1-c1cc2c(cc(C)n2CCN(C)C)c(-c2cccnc2)n1 returned NPR1 antag inactive, FLuc inh inactive, SNCA expr inh inactive, HEK293 tox 71µM, 3T3 cytotox inconclusive and HEK293 viab inactive.
COc1ccc(-c2noc([C@@H]3Cc4nc[nH]c4CN3C(=O)NC3CCCCC3)n2)cc1 was read as NPR1 antag inactive, FLuc inh inconclusive, SNCA expr inh inactive, HEK293 tox inactive, 3T3 cytotox inconclusive and HEK293 viab inconclusive.
Screening O=C(c1ccc(C(F)(F)F)cc1)N1CCC2(CC1)C(=NC1CCCC1)NC(=O)N2c1cccnc1 returned SNCA expr inh inactive, HEK293 tox inactive, 3T3 cytotox 35µM and HEK293 viab inactive.
For CC1(C)[C@H](Cc2cc(COc3ccccc3)on2)C[C@@H]1NC(=O)NCc1ccccc1 the results were NPR1 antag inconclusive, FLuc inh inactive, SNCA expr inh inactive, HEK293 tox 63.1µM, 3T3 cytotox inconclusive and HEK293 viab inactive.
Screening Cc1noc(C)c1[S+](=O)([O-])N1CCC(C(=O)N2CCCC(c3nc4ncccc4[nH]3)C2)CC1 (stereo unspecified) returned SNCA expr inh inactive, HEK293 tox inactive, 3T3 cytotox inactive and HEK293 viab inactive.
`COc1cccc(C(=O)N2CCOc3ccc(CN4CCc5ccccc5C4)cc3C2)c1` gave NPR1 antag inactive, FLuc inh inactive, SNCA expr inh inactive, HEK293 tox 45µM, 3T3 cytotox inconclusive and HEK293 viab inactive.
For O=C(NC1CCCN(c2cc(-c3ccc(F)cc3)[nH]n2)C1)c1cccc(Br)c1 (stereo unspecified) the results were NPR1 antag inactive, FLuc inh inactive, SNCA expr inh inconclusive, HEK293 tox 31.6µM, 3T3 cytotox inconclusive and HEK293 viab inactive.
`Cn1ncc2c(C(=O)N3CCCC3)cc(-c3ccc(Cl)cc3Cl)nc21` gave SNCA expr inh inactive, HEK293 tox inconclusive, 3T3 cytotox inconclusive and HEK293 viab inactive.
For CN1CC(=O)N(C2CCCNCC2)Cc2c(NCCCN3CCCCC3)ncnc21 (stereo unspecified) the results were SNCA expr inh inactive, HEK293 tox inactive, 3T3 cytotox inactive and HEK293 viab inactive.
For Cc1ccc2oc([C@H]3CCN(C(=O)C4CC4)C3)nc2c1 the results were NPR1 antag inactive, FLuc inh 35µM, SNCA expr inh inactive, HEK293 tox inconclusive, 3T3 cytotox inactive and HEK293 viab inactive.
COCCN1CCCN(C(=O)c2cccc(Cl)c2)c2ccccc21 was read as NPR1 antag inactive, FLuc inh inactive, SNCA expr inh inconclusive, HEK293 tox 45µM, 3T3 cytotox inconclusive and HEK293 viab inactive.
Screening O=C(NCC1CC1)c1ccc2c(c1)OCCN(c1ccccc1)C2 returned NPR1 antag inactive, FLuc inh inactive, SNCA expr inh inactive, HEK293 tox 11.2µM, 3T3 cytotox inconclusive and HEK293 viab inactive.
`CC1CCC(NC(=O)c2cc3n(n2)CC(c2ccc(Cl)cc2)OC3)CC1` (stereo unspecified) gave NPR1 antag inactive, FLuc inh inactive, SNCA expr inh inactive, HEK293 tox inconclusive, 3T3 cytotox inconclusive and HEK293 viab inactive.
`COc1cc2c(cc1OC)CN(C(=O)C[C@@H]1CCNC[C@@H]1Cc1cc(-c3ccccc3)on1)CC2` gave NPR1 antag inactive, FLuc inh inactive, SNCA expr inh inactive, HEK293 tox 79µM, 3T3 cytotox inconclusive and HEK293 viab inactive.
For COc1cccc(NC(=O)Cc2c[nH]c3ncc(-c4ccccc4C)cc23)c1 the results were NPR1 antag inconclusive, FLuc inh inactive, SNCA expr inh inconclusive, HEK293 tox 70.8µM, 3T3 cytotox inconclusive and HEK293 viab inactive.
For Cn1ncc2c(C(=O)NCc3cccnc3)cc(-c3ccc(Cl)cc3Cl)nc21 the results were SNCA expr inh inactive, HEK293 tox inconclusive, 3T3 cytotox inconclusive and HEK293 viab inactive.
Screening O=C(CC1CCCCN(Cc2ccccc2)C1=O)Nc1ccccc1 (stereo unspecified) returned SNCA expr inh inconclusive, HEK293 tox inconclusive, 3T3 cytotox inconclusive and HEK293 viab inactive.
For COc1ccc(CN2CC3(CCN(C(=O)c4ccc(F)c(Cl)c4)CC3)C2=O)cc1 the results were NPR1 antag inactive, FLuc inh inactive, SNCA expr inh inactive, HEK293 tox inconclusive, 3T3 cytotox inconclusive and HEK293 viab inactive.
Screening CCN1c2cc(C(=O)Nc3ccc(Cl)c(F)c3)ccc2C(=O)N2CCCCC21 (stereo unspecified) returned NPR1 antag inactive, FLuc inh inactive, SNCA expr inh inactive, HEK293 tox 35µM, 3T3 cytotox inconclusive and HEK293 viab inactive[12.5 µM].
COc1ccc(C(=O)N[C@H]2C[C@@H](Cc3cc(-c4ccccc4)on3)C2(C)C)cc1 was read as NPR1 antag inconclusive, FLuc inh inconclusive, SNCA expr inh inactive, HEK293 tox 45µM, 3T3 cytotox 50µM and HEK293 viab inconclusive.
COc1ccc(-c2cnc3[nH]cc(CC(=O)NC4CCC(O)CC4)c3c2)cc1 (stereo unspecified) was read as NPR1 antag inactive, FLuc inh inactive, SNCA expr inh inactive, HEK293 tox inconclusive, 3T3 cytotox 25.1µM and HEK293 viab inactive.
`O=C1NCc2ccccc2CC12CCCN2Cc1ccc(F)cc1F` (stereo unspecified) gave SNCA expr inh inconclusive, HEK293 tox inactive, 3T3 cytotox inconclusive and HEK293 viab inactive.
For Cc1noc(C)c1-c1cc(-c2ccccc2C(F)(F)F)cn2cncc12 the results were NPR1 antag inactive, FLuc inh inactive, SNCA expr inh inactive, HEK293 tox 71µM, 3T3 cytotox inconclusive and HEK293 viab inactive.
COc1ccc(-c2cn3nc(N4CCCC(C(=O)NCc5ccccc5Cl)C4)sc3n2)cc1 (stereo unspecified) was read as SNCA expr inh inactive and HEK293 viab inactive.
For O=C(Nc1ccc(F)cc1)N1Cc2[nH]cnc2C[C@H]1c1nc(-c2ccc(F)cc2)no1 the results were NPR1 antag inactive, FLuc inh inconclusive, SNCA expr inh inactive, HEK293 tox inconclusive, 3T3 cytotox inconclusive and HEK293 viab inactive.
Cc1nn(C)c2nc(NCCCOC3CCCC3)sc12 was read as NPR1 antag inconclusive, FLuc inh 35µM, SNCA expr inh inactive, HEK293 tox 32µM, 3T3 cytotox inconclusive and HEK293 viab inactive.
O=C(Nc1ccc(-c2cccc(F)c2)cc1)C1CCCN1Cc1ccc(CO)o1 (stereo unspecified) was read as NPR1 antag inactive, FLuc inh inconclusive, SNCA expr inh inactive, HEK293 tox 35µM, 3T3 cytotox inconclusive and HEK293 viab inactive.
For Cc1cccc2c1nc1n2[C@@H](CNCc2ccc(C#N)cc2)COC1 the results were NPR1 antag inconclusive, FLuc inh inactive, SNCA expr inh inactive, HEK293 tox inconclusive, 3T3 cytotox inconclusive and HEK293 viab inactive.
For C1CC(COCCc2noc(C3CNC3)n2)CCO1 the results were NPR1 antag inactive, FLuc inh inactive, SNCA expr inh inconclusive, HEK293 tox 7.94µM, 3T3 cytotox 12.6µM and HEK293 viab 4.47µM.
